In PubChem BioAssay (NCI) one finds growth data, which are given here for twelve compounds.

Molecules are shown by their SMILES. Where “and” joins values, the source holds several entries; their conditions need not be identical. Identical values can stand only once. This is part of a sample that, as a whole, favours compounds with a hit. Of some 83,000 tested, about 20% had one in any assay.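 How to read the values: 0–100, growth inhibition (40 = 60% inhibited); 0, no net growth; -100 to 0, cell death (-40 = 40% of starting cells died; -100 = all dead).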 Values without a mark were called inactive. Calls of active or inactive are those of the source. The calls were made as follows: active = growth percent below 10; inactive = the rest.

This assay concerns MDA-MB-468 breast. Kind of assay: NCI-60 one-dose screen, 48 h (100 = growth as untreated, 0 = no growth, -100 = all killed). To be noted: 10 µM unless noted.
On to `C=C(C)[C@@H]1CC[C@]2(C#N)CC[C@]3(C)[C@H](CC[C@@H]4[C@@]5(C)CCCNC(C)(C)[C@@H]5CC[C@]43C)[C@@H]12`, for which the growth was 19.3%.
As for `Nc1nc(SCC#CCCl)c2[nH]cnc2n1`, the growth was -6.97% (active).
Take `CC1(C)c2[nH]c3ccccc3c2C[C@]2(C)[C@H]3CC=C4[C@@H]5C[C@@](C)(C(N)=O)CC[C@]5(C)CC[C@@]4(C)[C@]3(C)CC[C@@H]12`: the growth was 21.7%.
As to `COC1C(O)CC(OC2CC(OC3CC(O[C@@H]4C(=O)c5c(cc6cc(OC7CC(OC8CC(O)C(O)C(C)O8)C(O)C(C)O7)c(C)c(O)c6c5O)CC4[C@H](OC)[C@@H](O)C(C)=O)OC(C)C3O)OC(C)C2O)OC1C` (some centres not stated), the growth is -40.1% (active).
Take `C=C1C(=O)O[C@H]2[C@H]1CC/C(COC(=O)NCCc1cccc(OC)c1)=C\CC[C@@]1(C)O[C@@H]21`: the growth is 18.9%.
As for `CC(=O)c1ccc2c(c1)c1ccccc1n2C`, the growth is 79.5%.
Take `CCC(=O)Oc1ccc(OCc2ccccc2)cc1`: the growth was 104% and 118%.
Under `CCC(C)CC(N)O` (configuration not stated) stands 94.1%.
Take `CCCCCCN1CCN(Cc2ccc(N(CC)CC)cc2)C(=O)C1=O`: the growth was 22.9%.
On to `CN1C2CCC1/C(=C\c1ccc(F)cc1)C(=O)/C2=C/c1ccc(F)cc1`, for which the growth is 28.8%.
For `O=S(=O)(NCCCNc1nccc(-c2c(-c3cccc(F)c3)nc3occn23)n1)c1ccc(F)cc1`, the growth is 26.7%.
Under `COc1ccc(CNc2c3ccccc3nc3ccc(OC)cc23)cc1` stands -14.7% (active).
